In ChEMBL document CHEMBL3988442, “University of Dundee, Small-Polar-MMV Screening Library” (2021):
Among all 48,000 compounds or so, about 13,000 (27%) showed an effect of 50% or more. This is one part of the list.

tested on: Wolbachia pipientis; assay: Anti-Wolbachia Cell-Based Screen; type: functional; set-up: scale not given: in the data most compounds retested in dose-response had high values; settings: 5 µM

Question: How did the “Percent Effect” value turn out when `O=C1NCCN1C1CCCN(Cc2coc(-c3ccc(F)cc3)n2)C1` (stereo unspecified) was run?
Answer: -1.248%

Question: `COCc1nc(C(=O)NS(=O)(=O)c2ccc(F)c(F)c2)cs1` was tested. Which “Percent Effect” value did it give?
Answer: -13.23%

Question: How did the “Percent Effect” value turn out when `COc1nn(C)c2c1CCCN(S(=O)(=O)c1cccc(F)c1)C2` was run?
Answer: -2.811%

Question: For `Cc1cccnc1[C@]1(O)CC[C@H]2CN(Cc3cccc(Cl)c3Cl)C[C@H]21.O=C(O)CC(O)(CC(=O)O)C(=O)O`, which “Percent Effect” value is on record?
Answer: 135.1%

Question: Which “Percent Effect” value does the source give for `COc1cccc(CN2CCCCC2c2n[nH]cc2-c2cc(C)no2)c1.Cl` (stereo unspecified) here?
Answer: 78.4%

Question: How did the “Percent Effect” value turn out when `COCCc1noc(CNC(=O)C2CC(=O)N(C(C)(C)C)C2)n1` (stereo unspecified) was run?
Answer: -10.49%

Question: `COCc1cccc(CNC(=O)c2c(C)noc2C(C)C)c1` was tested. Which “Percent Effect” value did it give?
Answer: 76.98%

Question: `O=C(c1ccc2c(c1)COC2)N1CCN(CC2CC2)CC1` was tested. Which “Percent Effect” value did it give?
Answer: -6.158%

Question: Which “Percent Effect” value does the source give for `CC(C)N(C)S(=O)(=O)c1ccc2c(c1)CCN(C(=O)c1cscn1)C2` here?
Answer: 99.31%

Question: Which “Percent Effect” value does the source give for `CCc1nc(C)c([C@H]2CN(C)C[C@@H]2C(=O)Nc2ccc3[nH]ncc3c2)[nH]1` here?
Answer: 2.29%

Question: With `CCc1ncc2c(n1)CN(C(=O)Cc1cc(OC)cc(OC)c1)C2` as the molecule, how does the “Percent Effect” value read?
Answer: -17.96%

Question: With `CC1(C)COCCN1C(=O)CCc1nc(-c2ccccn2)no1` as the molecule, how does the “Percent Effect” value read?
Answer: -0.8567%

Question: Which “Percent Effect” value does the source give for `Cc1ccnn1C(C)C(=O)Nc1cc(-c2ccncc2)[nH]n1` (stereo unspecified) here?
Answer: 16.43%

Question: How did the “Percent Effect” value turn out when `O=C(O)CN(C(=O)c1ccccc1)[C@H]1C[C@H]2CCOC[C@H]2C1` was run?
Answer: 112.1%

Question: For `Cc1nc([C@H]2C[C@@H]3CCN(Cc4ccc5c(c4)OCO5)C[C@H]3O2)no1`, which “Percent Effect” value is on record?
Answer: -27.54%

Question: Which “Percent Effect” value does the source give for `O=C(NCC(O)c1ccccc1C(F)(F)F)c1cccnc1` (stereo unspecified) here?
Answer: -5.174%

Question: For `Cn1cc(C(=O)Nc2cccc(F)c2)ccc1=O`, which “Percent Effect” value is on record?
Answer: 0.158%

Question: `CCN(Cc1ccncc1)C(=O)C(C)n1ccnc1C(C)C` (stereo unspecified) was tested. Which “Percent Effect” value did it give?
Answer: 110.2%

Question: How did the “Percent Effect” value turn out when `CN1CCc2c(sc3c2C(=O)NC(/C=C/c2ccccc2)N3)C1` (stereo unspecified) was run?
Answer: 102.8%

Question: With `CNC(=O)C1CCN(Cc2cc3c(cc2O)CCC3)CC1` as the molecule, how does the “Percent Effect” value read?
Answer: 6.264%

Question: `Cc1ccc(C(=O)N2CC[C@@H]3[C@H]2CCC(=O)N3CCN(C)C)cn1.O=C(O)C(F)(F)F.O=C(O)C(F)(F)F` was tested. Which “Percent Effect” value did it give?
Answer: 19.11%

Question: For `CN1CCN(C)C2(CCN(Cc3ccc(C4CCCCO4)o3)CC2)C1` (stereo unspecified), which “Percent Effect” value is on record?
Answer: 27.87%

Question: `Cn1ccnc1C1CCCN(C(=O)c2ccncc2F)C1` (stereo unspecified) was tested. Which “Percent Effect” value did it give?
Answer: 111.1%

Question: Which “Percent Effect” value does the source give for `CC[C@@]1(O)CCN(C(=O)c2cccc3cc(C)oc23)C[C@H]1O` here?
Answer: 10.55%

Question: For `CC(=O)N1CC=C(n2c(=O)[nH]c3ccccc32)CC1`, which “Percent Effect” value is on record?
Answer: 120.7%

Question: For `CCOCc1ccc(CNc2cncc(-n3cccn3)n2)cc1`, which “Percent Effect” value is on record?
Answer: 106.2%

Question: How did the “Percent Effect” value turn out when `Clc1cc(N2CCC(N3CCCC3)CC2)nc2[nH]ccc12` was run?
Answer: 113%

Question: How did the “Percent Effect” value turn out when `CC(C)N(C)Cc1cc(=O)n2c(n1)CN(S(=O)(=O)C1CC1)CCC2.O=C(O)C(F)(F)F` was run?
Answer: 109.3%

Question: `COc1ccccc1CC(C)N(C)S(C)(=O)=O` (stereo unspecified) was tested. Which “Percent Effect” value did it give?
Answer: 9.665%

Question: Which “Percent Effect” value does the source give for `O=C(O)C(F)(F)F.c1csc(CNCC2COCc3c(-c4ccoc4)nnn3C2)n1` (stereo unspecified) here?
Answer: 7.766%

Question: How did the “Percent Effect” value turn out when `CC(C)(C)c1ncc(C(=O)NCCn2ccnc2)s1` was run?
Answer: -7.496%

Question: With `COC1CCCN(C(=O)NCc2ccc(C(=O)N(C)C(C)C)cc2)C1` (stereo unspecified) as the molecule, how does the “Percent Effect” value read?
Answer: -8.588%

Question: `CN(C)C1Cc2ccccc2N(S(=O)(=O)c2cccc(C#N)c2)C1` (stereo unspecified) was tested. Which “Percent Effect” value did it give?
Answer: -17.15%

Question: `Cc1nn(C)c(N2CCOCC2)c1CNC(C)c1ccco1` (stereo unspecified) was tested. Which “Percent Effect” value did it give?
Answer: -14.65%

Question: `CN(C)c1ccc(C(=O)N2CCN(C(=O)N3CCCCC3)CC2)nn1` was tested. Which “Percent Effect” value did it give?
Answer: 6.871%

Question: For `Cc1ccc(NC(=O)NC(C)c2nc[nH]n2)cc1Cl` (stereo unspecified), which “Percent Effect” value is on record?
Answer: -5.292%

Question: How did the “Percent Effect” value turn out when `Cc1ccc2cc(C(=O)N3CCN(C(=O)c4ccoc4)CC3)[nH]c2c1` was run?
Answer: 0.1699%

Question: How did the “Percent Effect” value turn out when `CCOc1cccnc1C(=O)N1CCCN(c2nc(C)cs2)CC1` was run?
Answer: 4.223%

Question: `Cn1cc(-c2nnn3c2COC(CNCc2nccs2)C3)cn1` (stereo unspecified) was tested. Which “Percent Effect” value did it give?
Answer: 7.882%

Question: For `CC(C)c1cc(NC(=O)CN2CCCC(Cn3cncn3)C2)on1` (stereo unspecified), which “Percent Effect” value is on record?
Answer: 3.767%

Question: How did the “Percent Effect” value turn out when `CCc1ccc2nc(NCC(O)CO)cc(C)c2c1` (stereo unspecified) was run?
Answer: -9.237%

Question: For `COCCC(=O)N1CCOCC(Cc2ccc3c(ccn3C)c2)C1` (stereo unspecified), which “Percent Effect” value is on record?
Answer: 165.7%

Question: With `COc1c(C)cnc(CSc2nnc(C)s2)c1C` as the molecule, how does the “Percent Effect” value read?
Answer: 6.724%

Question: With `CC/N=c1\nc(NCC)nc2n1C(O)(Nc1cc(Cl)ccc1Cl)CS2` (stereo unspecified) as the molecule, how does the “Percent Effect” value read?
Answer: 112.8%

Question: For `FC(F)(F)c1ccnc(N2CCCC(N3CCOCC3)C2)c1` (stereo unspecified), which “Percent Effect” value is on record?
Answer: 3.517%

Question: How did the “Percent Effect” value turn out when `COCC1CC2(CCN(C(=O)c3ccc(F)c(Cl)c3)CC2)CO1` (stereo unspecified) was run?
Answer: -3.157%

Question: `Cc1c[nH]c(C2CCCN(Cc3cccc(C(=O)O)c3)C2)n1` (stereo unspecified) was tested. Which “Percent Effect” value did it give?
Answer: 79.24%

Question: With `O=C(NCCNCC1CNc2ccnn2C1)c1ccc(F)cc1` (stereo unspecified) as the molecule, how does the “Percent Effect” value read?
Answer: -19.45%

Question: `CCCc1ccc(CN2CCN(C(=O)NCC)[C@H]3CS(=O)(=O)C[C@H]32)o1` was tested. Which “Percent Effect” value did it give?
Answer: -11.9%

Question: For `COc1ccsc1C(=O)NC1CCN(c2cccc(F)c2)CC1`, which “Percent Effect” value is on record?
Answer: 98.27%

Question: Which “Percent Effect” value does the source give for `COCc1cccc(C(=O)N2CCCC2)c1` here?
Answer: -4.067%

Question: Which “Percent Effect” value does the source give for `CNC(=O)c1c(C)cccc1NCc1nnc(C2CC2)o1` here?
Answer: -4.757%

Question: How did the “Percent Effect” value turn out when `COCCN(C)Cc1ccc(OC)c(OC(F)F)c1` was run?
Answer: -5.242%

Question: How did the “Percent Effect” value turn out when `Clc1cccnc1N1CCC(NCc2cccc3cn[nH]c23)C1` (stereo unspecified) was run?
Answer: 0.5809%

Question: For `CC(=O)N1CCC(c2ccnc(Nc3cncnc3)n2)CC1`, which “Percent Effect” value is on record?
Answer: 88.64%

Question: With `COc1ccc([C@@H]2CN(c3cnccn3)C[C@H]2N(C)C)cc1` as the molecule, how does the “Percent Effect” value read?
Answer: 6.916%

Question: For `COCCC(=O)N1CCC(c2ncncc2-c2ccnc(N)c2)C1` (stereo unspecified), which “Percent Effect” value is on record?
Answer: 107.7%

Question: How did the “Percent Effect” value turn out when `Cn1cc(N2CCC(Nc3ccc4nccnc4n3)C2=O)cn1` (stereo unspecified) was run?
Answer: -8.237%

Question: For `CC(C)C1CN(c2ncc(F)cn2)CCC(=O)N1Cc1ccc(F)cc1` (stereo unspecified), which “Percent Effect” value is on record?
Answer: 23.16%

Question: For `Cc1cnn(CCC(=O)N2CCCC(c3nc(C)no3)C2)c1` (stereo unspecified), which “Percent Effect” value is on record?
Answer: 6.871%

Question: With `Cc1cc(CNC(=O)N2CCN(C(C)c3cccnc3)CC2)c(C)o1` (stereo unspecified) as the molecule, how does the “Percent Effect” value read?
Answer: -1.868%
